This passage reports INHIBITION results from ChEMBL document CHEMBL4513216, “Probing the Open Global Health Chemical Diversity Library for Multistage-Active Starting Points for Next-Generation Antimalarials” (ACS Infect Dis, 2020).

Molecules are shown by their SMILES. The campaign covered roughly 69,000 compounds. About 8,600 (12%) showed an effect of 50% or more. This is one part of a sample in which strong results are shown more often than they occur.

The experiment relates to Plasmodium berghei. Briefly: Screen against P. berghei liver stage (PbLuc), transformed with Luciferase, at 10uM. Conditions: tested at 10 uM. It counts as functional, HepG2.
With `Cc1cnn(CCNCC(=O)N2CCN(c3ccccn3)CC2)c1`, the INHIBITION was found to be -0.613%.
As for `NS(=O)(=O)N1CCc2ccc(NC(=O)Cc3ccccc3F)cc21`, the INHIBITION is 54.4%.
With `O=C(c1ccc[nH]1)N1CCCC2(CCCN2Cc2cccnc2)C1` (stereo not given), the INHIBITION is 12.1%.
Consider `O=C(Nc1ccc(CC(=O)N2CCSCC2)cc1)NC1CC1`, for which the INHIBITION amounted to 53.8%.
The value for `CCNC(=O)N(CCCO)C1CCCc2ccccc21` (stereo not given) was 45.7%.
The value for `CC(=O)Nn1ccc2c(nnc3c(-c4ccc(F)cc4)cnn32)c1=O` was 58.5%; that for `COc1cccc(-c2n[nH]cc2C(=O)NC(C)CC(=O)O)c1` (stereo not given) was 42.3%.
Then `COCC(=O)N1CCOC(c2ccc(N(C)C)cn2)C1` (stereo not given), with 50.1%; and `O=C(NCC1CC1)c1nnc2ccc(Cl)cc2n1`, with 5.21%.
`CC(C)c1cc(NC(=O)CN2CCNC(=O)C2)on1`: the INHIBITION is given as 20.6%.
Regarding `O=C(NC1CCN(c2ncccn2)CC1)c1cccc(-n2ccnc2)c1`, the INHIBITION is -2.94%.
Consider `CN1CC(Oc2ccc(Cl)cc2)=NC(SCC(=O)c2ccccc2)=N1`, for which the INHIBITION is listed as 12.9%.
Take `COc1cccc(CC(=O)N2CC[C@@H]3[C@H](CC2)N(C)CCS3(=O)=O)c1`: the INHIBITION stood at 45.4%.
Then `COc1ccc(C(=O)N2CC[C@H](CO)[C@H](O)C2)c(C)c1`, with 16.8%; and `CS(=O)(=O)N1CCC(n2nnn(-c3ccccc3)c2=O)CC1`, with 2.7%.
The value for `CC(C)C(=O)Nc1cc(C(C)(C)C)nn1-c1ccccn1` was -6.94%.
The value for `O=C(CCOc1ccccc1F)NC1CCCN(c2ccccn2)C1` (stereo not given) was -3.71%; that for `CCc1csc(C2CCCN(C(=O)c3ccc4[nH]nnc4c3)C2)n1` (stereo not given) was -10.1%; that for `CCOCCC(=O)NCc1ccnc(NC2CC2)c1` was 41.5%.
Turning to `Cc1ccc2c(c1)c(CNC(=O)C1CC(=O)N(CCN(C)C)C1)nn2C` (stereo not given), the INHIBITION amounted to 82.4%.
The value for `CN1C(=O)CCCC12CCCN(Cc1nccs1)C2` (stereo not given) was 16.9%.
Then `CC(=O)N1CCN(c2ccnc3c(F)cc(Br)cc23)CC1`, with 40.6%; and `COc1ccc(F)cc1C(=O)N1C[C@H]2CC(OC)C[C@H]2C1` (stereo not given in full), with 23.2%.
Consider `CNc1nc(CNC(=O)Nc2ccc(OC)cc2C)cs1`, for which the INHIBITION is reported as 21.5%.
Then `CN(Cc1cccnc1)C1CC2(CCN(Cc3cccnc3)CC2)C1`, with 70.7%; and `COc1cccc(OCC2CCCN(Cc3ccncc3)C2)c1` (stereo not given), with 1.74%.
For the molecule `COCCCN1CCC(C(=O)c2cc(F)ccc2F)CC1`, the INHIBITION is recorded as 56.4%.
The value for `COc1ccc(C(NCc2cccc(O)c2)C2CC2)cc1` (stereo not given) was 3.84%; that for `CCOC(=O)c1sc(NC(=O)CCCC(=O)O)c(C#N)c1C` was 28.2%.
The value for `CCc1noc(C(C)N(C)CC(=O)Nc2ccccc2Cl)n1` (stereo not given) was 21.7%; that for `Cn1nc(C2CCCN(Cc3cccc(F)c3)C2)c2nccnc21` (stereo not given) was 31.3%.
The value for `CC(NC(=O)NC1CCN(Cc2ccccc2)CC1)c1nncn1C` (stereo not given) was -12.3%.
Take `CCOC(=O)C1CC2(CCCCC2)N2CCC(=O)N12` (stereo not given): the INHIBITION was 54%.
Then `Cn1cc(C(=O)NCc2cncc3c2CCN(c2ccccn2)C3)cn1`, with 34%; and `CC(=O)N(Cc1noc(C2CC2)n1)C1CCN(Cc2ccccc2)C1` (stereo not given), with -6.44%.
Then `COc1ccc(Cl)cc1NCC(=O)NCCNc1ncccn1`, with 45.7%.
Then `COc1ccccc1CNC(=O)C[S+]([O-])Cc1cc(C)on1` (stereo not given), with -9.19%; and `c1ccc(O[C@H]2CO[C@@]3(CCCN(Cc4nccs4)C3)C2)nc1`, with 49.7%; and `Cc1ccc(O[C@@H]2C[C@H]3CN(C(=O)c4cccnc4)CCN3C2)cc1`, with -2.25%.
Regarding `CCN(CC1CN(Cc2ccn(C(C)C)n2)CCO1)c1cccnn1` (stereo not given), the INHIBITION stood at 54.3%.
As for `COc1cccc(OCc2cc(C(=O)NC[C@@H]3CCCN3)n[nH]2)c1`, the INHIBITION amounted to 14.9%.
The value for `CC(C(=O)Nc1ccnn1C(C)C)N1CCN(Cc2ccccc2)CC1` (stereo not given) was -8.07%; that for `COc1cc(CN(C)C(=O)NCCNC(=O)C2CC2)ccc1SC` was 52.9%.
Then `COCCN1CCC(C)(c2cc(O)[nH]n2)CC1`, with 9.05%.
The value for `Cc1nc2c(N3CCN(CCO)CC3)nc(N)nc2n1C` was 13.1%; that for `CCC1CN(CCCO)c2ccccc2O1` (stereo not given) was 29.8%.
With `COCCN1C[C@@H]2CN(Cc3ccsc3)CCC[C@]2(C(=O)O)C1`, the INHIBITION worked out at 3.47%.
The value for `Cc1cc(C)c(CNC(=O)NCc2ccc(F)cc2)c(=O)[nH]1` was 27.6%.
Then `Cc1cc(C)n(C2CN(CCC(=O)NCCc3ccccc3)C2)n1`, with 36.3%.
Then `CCCS(=O)(=O)N1CCCC(CCC(=O)N(C)CCc2ccccn2)C1` (stereo not given), with 27.6%; and `COCCN1C(=O)CCC12CCC(NCc1nccs1)CC2` (stereo not given), with 10.5%.
As to `O=C(COC1CCCC1)NS(=O)(=O)c1ccc2c(c1)OCCCO2`, the INHIBITION was 8.64%.
`Fc1ccc(CN2CCC3(CC2)CCN(c2ncccn2)CC3)cc1`: the INHIBITION was found to be 56.7%.
Turning to `Cc1cnn(CCNCc2ccc(OCC(N)=O)cc2)c1`, the INHIBITION turned out to be -41.1%.
The value for `Cc1c[nH]c(C2CCCN(Cc3cccc(C(=O)O)c3)C2)n1` (stereo not given) was 6.26%; that for `CC(C)c1ccc(OCn2ccc(C(=O)N3CCCC3)n2)cc1` was 83.4%.
In the case of `CCN(Cc1cccs1)S(=O)(=O)N(C)C(C)C`, the INHIBITION amounted to 44.3%.
Then `Cc1nc(CN2CCCC(Cn3cncn3)C2)no1` (stereo not given), with 34.7%; and `CCc1cnc(N)nc1NCCCN1CCCCC1CO` (stereo not given), with 6.94%.
Then `COCCNC(=O)Cn1c(-c2cccc(F)c2)nc(C)c(CCO)c1=O`, with 7.22%; and `CC(=O)NCC(=O)N1CCC2(CC1)CN(c1cccnc1)C(=O)CO2`, with 17.1%; and `NC1CCC(NC(=O)c2ccc3nc(-c4ccc(F)cc4)cn3c2)CC1` (stereo not given), with 24.7%.
The value for `COc1c(Cl)cccc1NCc1csc(NC(C)=O)n1` was 89.4%; that for `O=C1N[C@H]2OCCC[C@H]2[C@H](c2ccccc2C(=O)O)N1` was -0.495%.
Turning to `CC(C)C(NC(=O)NCC1CC1)c1nnc2n1CCC2` (stereo not given), the INHIBITION is 43.4%.
The value for `O=C(NCCn1ccnc1)C1COCC(=O)N1Cc1ccccc1` (stereo not given) was 66.1%.
Then `Cc1cnc(C2CCCN(C(=O)c3c[nH]c(=O)[nH]c3=O)C2)s1` (stereo not given), with 38.2%; and `O=C(c1cccc(S(=O)(=O)NC[C@@H]2C[C@H](F)CN2)c1)N1CCCCC1`, with 46.1%.
With `Cc1nc(C2CCN(C(=O)c3cscn3)CC2)c2sccn12`, the INHIBITION was determined as 17.4%.
The value for `Cc1nnc2n1CCN(c1nc3ccccc3o1)C2` was 2.97%; that for `COCCCn1ccc(NS(=O)(=O)c2cc(C)c(F)cc2F)n1` was -15.3%; that for `Cc1cccc(CN2CC3(CCN(S(=O)(=O)C4CC4)CC3)OCC2=O)n1` was 7.53%.
The value for `CN1CCCC(CNC(=O)N(C)Cc2ccc(Cl)c(F)c2)C1` (stereo not given) was 31%; that for `CC(C)n1[nH]c(=O)c2c1NC(=O)CC2C1CCCCC1` (stereo not given) was -25.6%.
Then `Cc1nnc(C(NS(=O)(=O)c2cc(C)c(F)cc2F)C(C)C)[nH]1` (stereo not given), with 38.9%; and `CCn1cc(S(=O)(=O)Nc2nc3c(s2)CCCC3)cn1`, with -35.4%.
With `CCn1nc(C(C)C)cc1C(=O)NCc1nc2ccc(OC)cc2[nH]1`, the INHIBITION worked out at 37.6%.
The value for `CNC(=O)Cc1coc(-c2ccc(F)cc2)n1` was 48.1%; that for `COCCC(=O)NCC(O)c1c(F)cccc1F` (stereo not given) was -2.92%.
The value for `CC1CCCCN1C(=O)c1nc2c(n1C(C)C)CCN(C)C2` (stereo not given) was 58.5%.
The value for `Cn1cc(C(=O)N2CCCC(C(=O)CCc3ccccc3)C2)cn1` (stereo not given) was 10.7%; that for `Cc1ccsc1CN(C)c1cc(N2CCCC2CO)ncn1` (stereo not given) was 18.6%.
For the molecule `COc1cc(OC)cc(-c2cc(N)on2)c1`, the INHIBITION was found to be 12.8%.
The value for `CCc1cc(C(F)(F)F)c2c(C3CCN(C(=O)COC)CC3)noc2n1` was 52%; that for `CC1(c2ncc(CN3CCOCC3)cn2)CCCCO1` (stereo not given) was 18.04%.
Then `CNC(=O)N1CCC(=Cc2ccccc2)CC1`, with -27.4%.
The value for `COCCN1C(=O)CO[C@H]2CN(Cc3cccc(OC)c3F)C[C@@H]21` was 27.8%.
`Cc1cnc(NC(=O)c2ccc(-n3ncc(C#N)c3N)cc2)s1`: the INHIBITION was found to be 47.3%.
The value for `COC(=O)c1ccc(C(=O)NCc2ccc(Br)cc2)cn1` was 45.8%; that for `CCc1cnc(N2CC[C@H]3[C@@H]2CCC(=O)N3c2ccccc2)nc1` was 33.5%; that for `COCCN(CC1CC1)c1nc(CCN)nc2ccccc12` was 16.2%.
Then `CCc1cnc(N)nc1NCCn1cc(Cl)cn1`, with 30.4%.
The value for `CC(CO)(CO)NC(=O)C1CCC(=O)N(Cc2ccc(Cl)cc2)C1` (stereo not given) was 35.7%; that for `CC(Cn1ccnc1)NCc1csc2c1CCCC2` (stereo not given) was 31.4%.
As to `O=C(CCc1ccccc1)N1CCCCC1C1OCCO1` (stereo not given), the INHIBITION was 72.1%.
As to `O=C(c1ccncc1F)N1CC[C@@H]2CN(c3ncccn3)CCO[C@@H]2C1`, the INHIBITION is recorded as -1.55%.
Then `CC(=O)c1cccc(NC(=O)NCCCc2nc(C(C)C)no2)c1`, with -34.8%.
The value for `Cc1ccc(N2CCCN(C(=O)C3CCCO3)CC2)nn1` (stereo not given) was -72.5%; that for `CCc1cc(CN(C)C(=O)C2CC(=O)N(c3cccc(O)c3)C2)on1` (stereo not given) was 66.6%.
Then `CC(C)(C)c1coc([C@@H]2COCCN2Cc2ccccn2)n1`, with -37.4%; and `Cn1nc(C(=O)NC2CC2)cc1NC(=O)C1CC1`, with 75.3%; and `CCN1CCN(CCCNC(=O)NC(C)c2nncn2C)CC1` (stereo not given), with 40%.
On to `Cc1nnsc1C(=O)NCc1cccnc1N(C)Cc1ccccc1`, for which the INHIBITION is on record as 44.6%.
Consider `Cn1c(=O)[nH]c2cc(C(=O)OCCCn3ccccc3=O)ccc21`, for which the INHIBITION was 60%.
Then `Cc1nccc(-c2cccc(NCC(=O)N3CCCCCCC3)c2)n1`, with 18.9%.
